# Assay outcomes (PubChem)
# Shown are actives, neighbours in structure and some others; about 19% of the full set was active somewhere.
# HT1080 IDH1KD tx: kills HT-1080 cells with IDH1 knockdown; HT-1080 IDH1 knockdown viability, ATP luminescence, 48 h; Potency, µM (series often up to 46.1 µM), for inactives: top-dose activity, negative = toxicity, most hits filed as cytotoxic; actives 2% (n = 360,000); AID 686971;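 also: 0% = DMSO wells and -100% = cell-free medium wells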
#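 Knockdown cells (IDH1KD HT-1080) received compounds 2 h after plating at 750 cells/well and were kept 48 h at 37 °C in 5% FBS RPMI. A CellTiter-Glo luminescence read gave % activity for curve fitting.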
# TDP1 cell CPT: growth inhibition of DT40 Tdp1-/-;hTDP1 cells with camptothecin (screen for TDP1 inhibitors); AID 686979; actives 12% (n = 420,000); chicken DT40 Tdp1-/-;hTDP1 cells + 20 nM CPT, ATP luminescence, 48 h; Potency, µM (highest dose often 46.2 µM), without a hit: at the highest dose activity change, negative = growth inhibition, usual class: inhibitors; also: nearly all actives have a fitted effect of over 55% in size
#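 Chicken DT40 Tdp1-/- cells complemented with human TDP1, 400 cells/well, exposed to compounds plus 20 nM camptothecin for at least 48 h at 37 C; viability read as ATP content by CellTiter-Glo luminescence.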
# KB-V1 MDR tox: kills drug-selected multidrug resistant KB-V1 cells; Potency, µM (doses to about 46.1 µM), hits mostly cytotoxic; actives 3.4% (n = 400,000); KB-V1 MDR cells viability, CellTiter-Glo, 72 h; AID 1347076; also: nearly all actives have a fitted effect of over 60% in size
#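 Compound-treated KB-V1 multidrug-resistant cells, 72 h, 37 degrees C; viability by CellTiter-Glo. Fitted qHTS curves give the values.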
# HT1080NT lethal: kills 2HG-producing HT-1080-NT fibrosarcoma cells; HT-1080-NT fibrosarcoma viability, CellTiter-Glo ATP luminescence, 48 h; Potency, µM (highest dose often 46.1 µM), inactives show at the top dose activity, negative = less viability, hits mostly cytotoxic; actives 1.6% (n = 360,000);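 also: NT is the 2HG producing partner of a matched IDH1 knockdown line; 0% = DMSO-treated cells and -100% = media-only wells without cells; nearly all actives have a fitted effect of over 55% in size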
#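 HT-1080-NT; 750 cells/well; 5% FBS RPMI; 48 h compound, 37 degrees C; CellTiter-Glo luminescence; curve fitting and curve-class assignment.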
# DT40 TDP1 no CPT: qHTS for Inhibitors of human tyrosyl-DNA phosphodiesterase 1 (TDP1): qHTS in cells in absence of CPT. DT40 Tdp1-/- hTDP1 cells, no CPT, ATP luminescence, 48 h. Potency, µM (doses to about 46.2 µM), for the others: top-dose activity change, negative = growth inhibition, hits mostly inhibitors. actives 15% (n = 420,000); also: nearly all actives have a fitted effect of over 55% in size
#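 Cells were dispensed at 400 per well, compounds added by pin tool, plates incubated ≥48 hr at 37 °C, then CellTiter-Glo added for 30 min at room temperature before luminescence reading. Line: DT40 Tdp1-/- complemented with hTDP1; camptothecin omitted.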
# KB-3-1 tox: kills parental KB-3-1 adenocarcinoma cells | actives 1.4% (n = 400,000) | Potency, µM (highest dose often 46.1 µM), actives largely listed as cytotoxic | AID 1347075 | KB-3-1 viability, CellTiter-Glo ATP luminescence, 72 h; also: nearly all actives have a fitted effect of over 60% in size
#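 Cytotoxicity in the drug-sensitive parental line KB-3-1 was scored as loss of CellTiter-Glo luminescence following 72 h incubation with compound. Values come from curve fitting of normalized concentration-response data.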
# * marks the source's active call; other numbers are inactive results; i = inactive; ? = inconclusive; · = no result given; ! = repeats disagree; [ ] = remark or other dose. Calls follow the shape of the dose curve; as a rule, active = well fitted curve in the direction sought with a large enough effect; inconclusive = small, poorly fitted or top-dose-only effect, or another doubt; inactive = no such curve, though single readings can be large; an effect the other way counts as inactive or inconclusive. Unless noted, % is scaled to controls: 0 for no effect and ±100 for the full control effect; potency is read from the fitted curve at half-maximal effect.
SMILES,HT1080 IDH1KD tx,TDP1 cell CPT,KB-V1 MDR tox,HT1080NT lethal,DT40 TDP1 no CPT,KB-3-1 tox
O=C(CCCl)Nc1nc2c(s1)CCc1ccccc1-2,9.2µM*,13µM*,i,9.2µM*,5.8µM*,?
CN(C)N1C(N)=C(C#N)C(c2ccc3c(c2)OCO3)C2=C1CCCC2=O (stereo not drawn),14%,0%,i,9%,-18%,i
CCCNC(=O)NC(=O)CN1C(=O)NC(C)(c2ccc3ccccc3c2)C1=O (stereo not drawn),-20%,-10%,i,-6%,-26%,i
CCCCC[C@H](C)N1C[C@H](COCc2ccccc2)Oc2cc(N3CCC[C@H]3COC)ccc2S1(=O)=O,-18%,?,?,-5%,18µM*,i
COCCNC(=O)c1cc(C)ccc1C,30%,-2%,i,9%,-1%,i
Cc1cccc2c1cnn2C(=O)CCC(=O)NCC(C)c1ccccc1 (stereo not drawn),6%,-9%,i,4%,-4%,i
COc1ccc(NC(=O)CSc2nnc(N)s2)cc1S(=O)(=O)N1CCCCC1,2%,7%,i,-2%,8%,i
CCOC(=O)c1[nH]c2ccccc2c1N=CN(C)C,1%,1%,i,-2%,2%,i
COc1ccc(/C(C)=N/Nc2nc(C)cc(-c3ccccc3)n2)cc1,?,4.1µM*,i,?,4.6µM*,?
Cc1ccc(S(=O)(=O)N(C)C)cc1NC(=O)COC(=O)CSc1ccccc1,6%,8%,i,4%,-4%,i
C/C=C(\C)NNC(=O)Cc1ccc(OC)cc1,·,-9%,i,·,1%,i
COc1cc2cc(C(c3nnnn3C(C)(C)C)N3CCc4ccccc4C3)c(=O)[nH]c2cc1OC (stereo not drawn),?,18µM*,?,-26%,?,i
COc1ncccc1-c1nnn(-c2ccccc2)n1,3%,0%,i,-16%,-13%,i
O=S(=O)(c1ccc(Cl)cc1)c1nc(-c2ccccc2F)oc1NCCCN1CCOCC1,0%,?,·,1%,?,·
CC(=O)N1CCc2c(sc3c2c(=O)n(Cc2ccccc2)c(=O)n3Cc2ccc(Cl)cc2)C1,·,?,i,·,29µM*,?
O=C(CN1CCN(C(=O)c2ccco2)CC1)Nc1cccc(S(=O)(=O)N2CCCC2)c1,1%,-9%,i,1%,0%,i
COc1ccc(Nc2nc(C)nc3sc4c(c23)CCC4)cc1O,-13%,15µM*,5.8µM*,?,13µM*,?
C=C(CN(C)C)C(=O)c1cc(C)ccc1C,4.6µM*,0.58µM*,?,?,1µM*,?
COCCNC(=O)c1ccc2c(c1)N(Cc1c(F)cccc1Cl)C(=O)c1ccccc1S2,·,-27%,i,·,21µM*,i
COc1ccccc1C(=O)NCCC(=O)N1CC=C(c2ccccc2)CC1,-5%,?,i,0%,-18%,i
CCC(C(=O)OCC(=O)Nc1c(Cl)cccc1Cl)c1ccccc1 (stereo not drawn),-1%,-19%,i,0%,?,i
Cc1ccc(NC(=O)c2cc3c(s2)CCC3)cc1S(=O)(=O)N1CCOCC1,-25%,?,i,-11%,?,?
CC(C)CC(NC(=O)C1CCC(C)CC1)C(=O)N1CCN(c2ccccn2)CC1 (stereo not drawn),0%,16µM*,i,-8%,23µM*,i
COc1cc(NC(=O)C(Cc2ccccc2)NS(=O)(=O)c2cccs2)cc(OC)c1 (stereo not drawn),·,23µM*,?,·,-28%,?
CCOc1cc(OCC)c(C(=O)CCC(=O)O)cc1OCC,·,0%,·,·,-30%,·
SMILES,HT1080 IDH1KD tx,TDP1 cell CPT,KB-V1 MDR tox,HT1080NT lethal,DT40 TDP1 no CPT,KB-3-1 tox
Cc1ccc(NC(=O)Nc2nc3ccccc3s2)cc1NC(=O)Nc1nc2ccccc2s1,-1%,?,i,3%,13µM*,i
COc1cnc(-c2ccccn2)nc1Sc1ccc(F)cc1,-25%,0.58µM*,i,21µM*,0.52µM*,i
CCS(=O)(=O)N1CCN(c2ncnc3sc(C)c(C)c23)CC1,-4%,-24%,?,-20%,?,i
C=CC(=O)Nc1ccc(CN2C(=O)N(c3c(Cl)c(OC)cc(OC)c3Cl)Cc3cnc(NCCCCN(CC)CC)nc32)cc1,15µM*,12µM*,i,23µM*,13µM*,12µM*
COc1ccccc1CNC(=O)c1ccc2c(c1)sc1nc(-c3ccc(F)cc3)cn12,·,7.3µM*,·,·,8.2µM*,·
Oc1ccc(-c2n[nH]c(C(F)(F)F)c2-c2ccccc2)c(O)c1,10µM*,1.8µM*,?,-20%,1.6µM*,?
CN1c2ccccc2C(O)=C(C(=S)Nc2ccc(Cl)cc2)S1(=O)=O,?,16µM*,i,?,21µM*,i
Nc1ccc(-c2nc3c(Cl)cc(N)cc3[nH]2)cc1,-13%,5.8µM*,i,2%,7.3µM*,i
C=CCOC(=O)C(C#N)c1nc2ccccc2nc1N1CCN(c2ccccc2OCC)CC1 (stereo not drawn),-10%,1%,i,-6%,-5%,i
O=C(CCc1ccccc1)NCC(c1ccco1)N1CCc2ccccc21 (stereo not drawn),5.2µM*,4.6µM*,7.3µM*,6.5µM*,4.1µM*,3.7µM*
O=C(Nc1ccc2nn(-c3ccccc3)nc2c1)c1ccc(-c2cccc(Cl)c2)o1,·,-25%,i,·,?,i
C/C(=N\OC(=O)c1ccc(Cl)cc1)c1sc(-c2ccccc2)nc1C,15%,?,i,3%,?,i
COc1ccc(C2OC34CCCCC3C(C#N)(C#N)C2(C#N)C(=N)O4)cc1 (stereo not drawn),2%,5.8µM*,i,11%,7.3µM*,i
O=C(C[n+]1cccc2ccccc21)c1ccc(NC(=O)c2ccccc2)cc1,-8%,8.2µM*,i,-9%,6.5µM*,i
CC(C)NC(=O)N1CC[C@@]2(CCCN(S(C)(=O)=O)C2)C1,·,7%,·,·,4%,·
COCCNC(=O)c1c(N)n(CCC2=CCCCC2)c2nc3ccccc3nc12,0%,?,?,-1%,26µM*,?
Cc1cc(C)n2ncc(C(=O)NC(C)C)c2n1,·,·,i,·,·,i
CC(C)(C)OC(=O)N[C@@H](Cc1ccccc1)C(=O)NCC1CCC(C(=O)N[C@@H](CC(=O)O)C(=O)O)CC1 (stereo partly drawn),-5%,10%,i,-4%,12%,i
